About 5,300 (4.4%) of roughly 120,000 compounds were called active. Where a call stands in place of a potency, no number is given. About 22% were inconclusive and are not listed. The sample holds actives, similar compounds and a random draw of the others, so the mix is not that of the screen. Values without a mark were called inactive. The call rests on the fitted dose curve; in most records, active means well fitted inhibition curve with a large enough effect; inconclusive means small, poorly fitted or top-dose-only effect; inactive means no such curve, though single readings can be large or run the other way.
Assay: qHTS Primary assay for Inhibitors of Plasmodium falciparum Dd2 growth in vitro; further: nearly all actives have a fitted effect of over 65% in size
Conditions: P. falciparum Dd2 growth, SYBR Green, 72 h; series mostly up to 28.9 µM
Procedure, shortened: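 Readout: SYBR Green fluorescence, 485 nm excitation, 535 nm emission, after ~16 h lysis at 37C. Before that, Dd2-infected red cells (2.5% hematocrit) grew 72 h with compound, 29 uM top final concentration.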
With `COc1ccc(-c2nc(-c3ccccc3)nc3c2CN(C(=O)c2ccc(C)cc2)CC3)cc1` the Potency was 11.2 µM (active). For `CN1CCC2(C1)CN(CC1CC1)c1ccc(C(=O)NC3CC3)cc12` (stereo not drawn), the Potency was “inactive”. With `CCc1nc2c(c(-c3ccc(OC)cc3)n1)CCN(CC1CCCCC1)CC2` the Potency was “inactive”. For `Cc1nnc(N2CCCC(C(=O)NCCN(C)C)C2)c2nn(-c3ccccc3)c(C)c12` (stereo not drawn), the Potency was “inactive”. For `Cc1nn(-c2ccccc2)c(C)c1CC(=O)NC1CCCc2c1[nH]c1ccccc21` (stereo not drawn), the Potency was “inactive”. In the case of `CCOC(=O)c1ccc(N2C(=O)c3[nH]nc(-c4ccccc4)c3C2c2ccc(C(C)C)cc2)cc1` (stereo not drawn), the Potency is reported as 7.94 µM (active). In the case of `O=C(Nc1ccc2ncnc(N3CCCCC3)c2c1)C1CCCCC1`, the Potency is reported as “inactive”. With `CC(=O)N1CC2(CCN(Cc3cccnc3)C2)Cc2ccccc21` (stereo not drawn) the Potency was “inactive”. For `N#Cc1ccc(S(=O)(=O)NC2CCc3nn(CC4CC4)c(=O)n3CC2)cc1` (stereo not drawn), the Potency was “inactive”. With `COCc1nc2nccc(-c3ccccc3)n2n1` the Potency was “inactive”. In the case of `CCCCN(C)CCNC(=O)C1CCCN(S(=O)(=O)c2cccc3nsnc23)C1` (stereo not drawn), the Potency is reported as 5.01 µM (active). For `C=CCNC(=O)N1CC[C@H]2CC(=O)N(CC(N)=O)CC[C@H]2C1`, the Potency was “inactive”. In the case of `COc1ccccc1CNC(=O)CN1CCCC(CO)(CC2CC2)C1` (stereo not drawn), the Potency is reported as “inactive”. For `O=C(CC1CCCN(c2cnn(CC3CC3)c(=O)c2)C1)NCc1cc(F)cc(F)c1` (stereo not drawn), the Potency was “inactive”. For `COc1ccc(-c2cc([C@H]3CN4CC[C@H]3C[C@@H]4CNS(=O)(=O)Cc3ccccc3)n(C)n2)cc1OC`, the Potency was 11.2 µM (active). In the case of `O=C(Nc1ccc(F)cc1F)c1ccc2c(c1)n(Cc1cccc(F)c1)c(=O)c1ccnn12`, the Potency is reported as “inactive”. For `CCOC(=O)c1c(C)[nH]c(CCC(=O)NCCCN2CCN(c3cc(C)ccc3C)CC2)c1C`, the Potency was 10 µM (active). In the case of `CCOc1ccc(C(=O)N2CCN(c3cc(-c4cccs4)[nH]n3)CC2)cc1`, the Potency is reported as “inactive”. In the case of `COc1ccc(-c2cn3c(C)c(C(=O)Nc4cc(C)cc(C)c4)sc3n2)cc1`, the Potency is reported as “inactive”. With `Cc1cccc(-c2cccc(CN)c2)c1` the Potency was 11.2 µM (active). With `Cc1noc(C)c1C(=O)N1CCCC(CCc2ccc(F)cc2F)C1` (stereo not drawn) the Potency was “inactive”. In the case of `COc1ccc(CN2C(=O)CO[C@H]3CN(C(=O)C4CC4)C[C@H]32)cc1`, the Potency is reported as “inactive”. In the case of `O=Cc1cccc(N2CCN(C(=O)N3CCCC3)CC2=O)c1`, the Potency is reported as “inactive”. With `COc1c(F)cccc1CN1CCOc2cc([S+](=O)([O-])N(C)C)ccc2C1` the Potency was “inactive”. With `CNC(=O)[C@H]1C[C@H](Oc2ccccc2)CN1C(=O)c1ccccc1` the Potency was “inactive”. With `Oc1ccccc1CNC1(Cc2cc(CN3CCOCC3)on2)COC1` the Potency was “inactive”. With `Cc1cc(OC2CN([S+](=O)([O-])c3ccccc3)C2)ccc1F` the Potency was “inactive”. With `CCOC(=O)CCNC(=O)N1CC[C@H]2C(=O)NCCCCCCN(Cc3ccncc3)[C@@H]2C1` the Potency was “inactive”. With `COCc1nncn1C1CCN(C(=O)c2ccccc2F)CC1` the Potency was “inactive”. For `Cc1ccc(NC2=C(c3ccc(C(F)(F)F)cc3)C(=O)c3ccccc32)cc1F`, the Potency was 0.178 µM (active). For `Cc1cccc(CN2CCc3ncc(C(=O)NCc4ccccc4)n3CC2)n1`, the Potency was “inactive”. For `COc1ccccc1C(=O)N1CCC(n2cnnc2C2CC2)CC1`, the Potency was “inactive”. For `O=C(CSc1oc(-c2ccc(F)cc2)nc1S(=O)(=O)c1ccc(Br)cc1)NC1CCCCC1`, the Potency was “inactive”. With `CC[C@@H](NC(=O)CC1CCN(Cc2ccccc2)CC1)C1CC(O)C1` (stereo partly drawn) the Potency was “inactive”. For `Cc1nn(-c2ccc(C(C)C)cc2)c(C)c1[C@@H]1C=C[C@@H](NC(=O)Nc2ccccc2)C1`, the Potency was 11.2 µM (active). With `COc1ccc(N2CC(C(=O)N3CCSCC3)CC2=O)cc1Cl` (stereo not drawn) the Potency was “inactive”. With `O=C1OC[C@@H]2CCN(Cc3ccccc3)Cc3ccccc3N12` the Potency was “inactive”. For `COc1cccc(-c2nc(N3CCOCC3)cc3c2CN(CC2CC2)C3=O)c1`, the Potency was 11.2 µM (active). In the case of `Cc1ccc(-n2c(=O)c3cccnc3n2CC(=O)Nc2ccccc2C(F)(F)F)cc1C`, the Potency is reported as 8.91 µM (active). For `COCCn1ncc(N2CCC(C(=O)NCc3ccc(C)o3)C2)cc1=O` (stereo not drawn), the Potency was “inactive”. For `CCN(CC)C(=O)C(NC(=O)c1ccc(OC)cc1)C1CCN(C(=O)C(C)C)CC1` (stereo not drawn), the Potency was “inactive”. With `CCCn1c2ccccc2c2cnn(CC(=O)N(C)c3ccccc3CC)c(=O)c21` the Potency was “inactive”. In the case of `CCCN(CCC)CCCNC(=O)Cn1ncc2c3ccccc3n(Cc3ccccc3)c2c1=O`, the Potency is reported as 5.01 µM (active). In the case of `Cn1ccnc1C(=O)N1CCC2(CC1)CN(c1ncccn1)CC2CO` (stereo not drawn), the Potency is reported as “inactive”. For `CNC(=O)[C@@H]1CN(Cc2cccc(OC)c2)C[C@H]1CO`, the Potency was “inactive”. With `O=C1OC[C@@H]2CCN(Cc3ccncc3)Cc3ccc(F)cc3N12` the Potency was “inactive”. For `CN(C1CCc2nn(C)c(=O)n2CC1)S(=O)(=O)c1ccc2c(c1)OCCO2` (stereo not drawn), the Potency was “inactive”. For `COc1ccc(CNC(=O)c2cccc3c2CCN3C(=O)c2ccc(F)cc2)cc1OC`, the Potency was “inactive”. For `CCOc1ccc(C(=O)N2CCCC(c3noc(COC)n3)C2)cc1` (stereo not drawn), the Potency was “inactive”. For `COC(=O)C1=C(C)N=C2SC=C(CC(=O)NCCC(C)C)N2C1c1ccccc1Cl` (stereo not drawn), the Potency was “inactive”. For `CC(=O)Nc1cccc(-c2nnc3n2CCCC3)c1`, the Potency was “inactive”. For `CCN(CCCNC(=O)c1cc2c(=O)n(CC)c3ccccc3c2s1)Cc1ccccc1`, the Potency was 4.47 µM (active). In the case of `Cc1nc(-c2ccc(C(F)(F)F)cc2)cc([C@H]2CN3CC[C@H]2C[C@@H]3CNC(=O)C2CCC2)n1`, the Potency is reported as “inactive”. With `NCc1ccc(-c2cncnc2)cc1` the Potency was “inactive”. In the case of `Cc1nc(-c2ccccc2)cc([C@H]2CN3CC[C@H]2C[C@@H]3CNC2CCN(C)CC2)n1`, the Potency is reported as “inactive”. With `Cn1nccc1CN1CC(Oc2ccc(F)c(F)c2)C1` the Potency was “inactive”. For `O=C(CN1CCCC1=O)NC1CCCc2nc(-c3ccccc3)ncc21` (stereo not drawn), the Potency was “inactive”. With `O=C(Cc1ccsc1)N1CCC(c2n[nH]c(=O)n2Cc2ccc(F)cc2)CC1` the Potency was “inactive”. In the case of `O=C(CCNc1c(-c2ccccc2)nc2cnccn12)N1CCC(N2CCCCC2)CC1`, the Potency is reported as “inactive”. For `CCc1nc(-c2cc(S(=O)(=O)N3CCN(c4ccc(OC)cc4)CC3)ccc2OC)no1`, the Potency was “inactive”. With `Cc1cc(Nc2cccc(C(F)(F)F)c2)nc2ccc(NC(=O)c3ccc(=O)[nH]c3)cc12` the Potency was 3.98 µM (active). In the case of `CC(=O)N1Cc2ccccc2CC2(CCCN(Cc3ccncc3)C2)C1` (stereo not drawn), the Potency is reported as “inactive”. With `COc1nc2nc(CC3CC3)n(C)c2cc1-c1ccc(CO)cc1` the Potency was “inactive”. In the case of `Cc1ccc2cc(CCC(=O)O)c(=O)[nH]c2c1`, the Potency is reported as “inactive”. For `COc1ccc(-c2cc([C@H]3CN4CC[C@H]3C[C@@H]4COC(=O)NC(C)C)nc(C)n2)cc1`, the Potency was “inactive”. With `O=C(NCCn1ccn2nc(-c3ccc(F)cc3)cc2c1=O)c1ccco1` the Potency was “inactive”. With `Cc1nn(C)c(C)c1S(=O)(=O)N1CCC(c2noc(-c3ccccc3)n2)C1` (stereo not drawn) the activity, negative = inhibition was 8.68% [at 5.79 µM]. In the case of `Cc1ccc(-n2nc3n(c2=O)CCN(C(=O)C(C)(C)C)C3)cc1`, the Potency is reported as “inactive”. In the case of `COc1ccc(-c2nc(CN3CCOC(CN)C3)c(C)o2)c2ccccc12` (stereo not drawn), the Potency is reported as 12.6 µM (active). For `CCOC(=O)c1c(C)[nH]c(CCC(=O)NCCCN2CCN(c3cccc(Cl)c3)CC2)c1C`, the Potency was “inactive”. In the case of `O=C(CCS(=O)(=O)c1cc(Br)cc2c1N(C(=O)C1CC1)CC2)Nc1ccc(C(F)(F)F)cc1`, the Potency is reported as 1.12 µM (active). In the case of `CN1CCC(N2CC[C@H](c3nc4ccccc4s3)C2)CC1`, the Potency is reported as “inactive”. With `NC(=O)Cn1ccc2cc(OCC3CCN(c4cnccn4)CC3)cnc21` the Potency was “inactive”. For `O=C1[C@@H]2C[C@@H](O)CN2C2(CN(Cc3ccc(OC(F)(F)F)cc3)C2)C(=O)N1Cc1ccccc1Cl`, the Potency was “inactive”. In the case of `Cc1cc(F)ccc1NC(=O)CCC1CCCN(C(=O)c2ccc(Cl)s2)C1` (stereo not drawn), the Potency is reported as “inactive”. With `CCCCS(=O)(=O)c1oc(-c2cccs2)nc1S(=O)(=O)c1ccccc1` the Potency was 10 µM (active). With `O=C(NC1CCNC1)C1CCN(c2nc(-c3ccccc3)nc3c2CCC3)CC1` (stereo not drawn) the Potency was 7.08 µM (active). With `COc1cc2c(cc1Oc1cccc(N(C)C)c1)NC(=O)C21CCN(Cc2ccccn2)CC1` the Potency was “inactive”. For `CO[C@H]1[C@H](NC(=O)c2cnc3ccccc3c2)c2ccccc2C12CCNCC2`, the Potency was “inactive”. In the case of `Cc1ccc(N2CCN(C(=O)c3ccc4c(c3)N(C)C3CCCCCN3C4=O)CC2)cc1` (stereo not drawn), the Potency is reported as “inactive”. In the case of `COCCNC(=O)CCc1cc2ccc(C)cc2[nH]c1=O`, the Potency is reported as “inactive”. In the case of `Cc1cc(=O)n(CC(=O)Nc2cccc([N+](=O)[O-])c2)c(-n2nc(C)cc2C)n1`, the Potency is reported as “inactive”. With `O=C(Nc1ccccc1)N1CCc2nc(-c3ccccc3)nc(-c3ccc(Cl)cc3)c2C1` the Potency was 10 µM (active). With `CCOc1ccc(C(=O)N2CCC3(CC2)c2nccn2-c2ccccc2CN3C)cc1` the outcome was “inactive [at 5.79 µM]”. In the case of `N#Cc1ccc(CC(=O)N2CC(CNc3cccnc3)C3(C2)CN(c2ccccc2)C3)cc1` (stereo not drawn), the Potency is reported as “inactive”. In the case of `COCc1cc(C[C@@H]2CC[C@H](O)[C@@H](CN(C)C)O2)no1`, the Potency is reported as “inactive”. For `O=C(C1CCN(c2nc(-c3ccccc3)nc3c2CCC3)CC1)N1CCC[C@H]1CO`, the Potency was 8.91 µM (active). With `C[C@H](O)c1onc(-c2ccc(F)cc2)c1C(=O)N1CCC1` the Potency was “inactive”. In the case of `CN(Cc1ccccc1)C[C@H]1CN2CC[C@H]1C[C@@H]2CNC(=O)Nc1ccsc1`, the Potency is reported as 10 µM (active). With `CCCNC(=O)[C@@H]1Cc2cn(Cc3cc(C)on3)c3cccc(c23)[C@H](CC(C)C)N1` the Potency was “inactive”. In the case of `O=C(c1ccccn1)N1C[C@@H]2OCC(=O)N(CC3CC3)[C@@H]2C1`, the Potency is reported as “inactive”. For `O=C(c1ccc2cc[nH]c2n1)N1CCOCC1`, the Potency was “inactive”. For `CCn1c(=O)c2cc(C(=O)NCCc3ccc(Cl)cc3)sc2c2ccccc21`, the Potency was “inactive”. With `CCOc1ccc(C2Cn3nnc(-c4nc(-c5cccc(F)c5)no4)c3CO2)cc1` (stereo not drawn) the Potency was “inactive”. With `COCCNC(=O)CC[C@]12CC[C@](C)(O)C[C@H]1C(C)(C)C[C@@H]2NC(=O)c1ccc(C(F)(F)F)cc1` the Potency was “inactive”. In the case of `Cc1cc(OC2CN([S+](=O)([O-])c3cccs3)C2)ccc1F`, the Potency is reported as “inactive”. In the case of `COC(=O)C1=C(C)N=C2SC=C(CC(=O)NCc3ccco3)N2C1c1cccc(F)c1` (stereo not drawn), the Potency is reported as “inactive”. In the case of `CC(C)c1nc2c(c(-c3ccc(O)cc3)n1)CN(C(=O)Nc1ccccc1)CC2`, the Potency is reported as “inactive”.

— PubChem BioAssay AID1347417 (National Center for Advancing Translational Sciences (NCATS), 2020)
Potency means the concentration at half of the fitted maximal effect.
